Source: PubChem BioAssay (NCI)
“And” between values parts separate entries of the source, which are not always exact repeats. Equal values may be shown once. The panel holds about 79,000 compounds, 15% with a hit somewhere; the sample as a whole holds those more often. Values without a mark were called inactive. The source made the active and inactive calls. No stated cut-off is given here; in the data, active means growth inhibition above about 70%; inactive means the rest.

Key:
[1] = NCI Yeast Anticancer Drug Screen. Data for the rad50 strain (AID 155);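 further: 0% = growth of vehicle-only cultures of the same strain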; details: S. cerevisiae rad50 strain growth inhibition; at 50.0 µM; hits give high values
In short: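 Genetically altered yeast (DNA repair pathway); compound treatment; growth inhibition vs vehicle ctrl.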

[2] = NCI Yeast Anticancer Drug Screen. Data for the mec2-1 strain (AID 157); details: S. cerevisiae mec2-1 strain, at 50.0 µM, hits give high values
In short: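 Strain: mec2-1 (DNA repair/cell cycle alteration). Compound exposure, then growth measured; inhibition expressed relative to vehicle.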

[3] = NCI Yeast Anticancer Drug Screen. Data for the sgs1 mgt1 strain (AID 161);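 further: 0% = growth of cultures given vehicle only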; details: S. cerevisiae sgs1 mgt1 strain, at 50.0 µM, hits give high values
In short: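 Read-out: growth inhibition vs vehicle controls. Cells: mutant yeast strain deficient in DNA damage repair.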

[4] = NCI Yeast Anticancer Drug Screen. Data for the cln2 rad14 strain (AID 165);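 further: 0% = growth equal to vehicle treated cultures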; details: S. cerevisiae cln2 rad14 strain, at 50.0 µM, hits give high values
In short: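 Compounds are applied to the cln2 rad14 yeast strain, and growth is then compared with that of vehicle-treated cultures to give inhibition.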

[5] = NCI Yeast Anticancer Drug Screen. Data for the bub3 strain (AID 167); details: S. cerevisiae bub3 mutant strain, at 50.0 µM, hits give high values
In short: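 Yeast carrying a defined mutation is treated with each compound, and growth is compared with that of vehicle-exposed cells to give inhibition.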

[6] = NCI Yeast Anticancer Drug Screen. Data for the mlh1 rad18 strain (AID 175); details: S. cerevisiae mlh1 rad18 strain growth inhibition; at 50.0 µM; hits give high values
In short: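 Read-out is yeast growth inhibition, calculated against vehicle-only controls. The compound was applied to a strain engineered with DNA damage repair alterations.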

Row | Compound | growth inhibition [1] | growth inhibition [2] | growth inhibition [3] | growth inhibition [4] | growth inhibition [5] | growth inhibition [6]
1 | O=[N+]([O-])c1ccc(Cl)c([N+](=O)[O-])c1 | 99.2% (active) | 98.5% (active) | 99.2% (active) | 96.3% (active) | 98.7% (active) | 99.2% (active)
2 | Cc1nnc2cc3ccccc3cn12 | 21% | 9.45% | 26.4% | 9.45% | 21.9% | 18.1%
3 | CCC1(c2c(F)c(F)c(N)c(F)c2F)CCC(=O)NC1=O (centres undefined) | -11.9% | -6.25% | -1% | 16.4% | -16.4% | 1.6%
4 | Cc1cc(N(CCCl)CCCl)ccc1C=Nc1ccccc1C(=O)O | 27.4% | 3.9% | 28.4% | 16.1% | 2.65% | 29.1%
5 | COc1ccc2c(c1OC)C[C@@H]1c3c(cc4c(c3-2)OCO4)CCN1C | 21.2% | -30.2% | -23.6% | -14.6% | -0.6% | -56.5%
6 | O=S(=O)(c1ccc(O)cc1)c1ccc(O)cc1 | -5.25% and 0.75% | -2.8% and -7.6% | -3.75% and -4.95% | -11.7% and -36.2% | 1.85% and -8.15% | 2.55% and -4.05%
7 | C[As+](C)(C)c1cccc(N)c1 | -1.6% | -6.6% | -10.1% | -14.8% | -1% | 0.45%
8 | CCOC(=O)/C=C1\Nc2ccccc2C(c2ccccc2)=NC1OC(C)=O (centres undefined) | 39.1% | -20.6% | 22.6% | 23.6% | -13.7% | -9%
9 | O=c1cc[cH-]o1.[C-]#[O+].[C-]#[O+].[C-]#[O+].[C-]#[O+].[C-]#[O+].[C-]#[O+].[CH-]=O.[Co+2].[Co] | -14.5% and -3.2% | -4.15% and 4.75% | 0.5% and -6.75% | -10.5% and 6.25% | -8.4% and 21.8% | 9.6% and 4.05%
10 | O/N=C1\CN2CCC1CC2 | 15.9% | 13.2% | 1.7% | 15.4% | 10.4% | 20.3%
11 | CC1CC(C)(O)CC(C(O)CC2CC(=O)NC(=O)C2)C1=O (centres undefined) | 55.9% | 51% | 48.2% | 56.1% | 67% | 68.2%
12 | O=[N+]([O-])c1ccc(C#Cc2ccc(N(CCCl)CCCl)cc2)cc1 | 1.95% | -8.85% | 7.5% | -65.5% | 9.2% | -3.95%
13 | CNC(=O)Oc1cc(OC)ccc1C(=O)c1ccccc1 | 2.45% | 6.85% | 32.6% | -21.6% | 5.35% | 47%
14 | C1CC[N-]CC1.CC(=N\O)/C(C)=N/O.CC(=N\O)/C(C)=N/O.N#C[CH-]CC#N.[Co+2] | 31.4% | 19.2% | 25.3% | -19.4% | 28.5% | 38.9%
15 | CS(=O)(=O)Cl | 7.65% | -26.9% | 16.4% | 13.1% | -4.85% | 0%
16 | O=[N+]([O-])c1cc(Cl)ccc1Cl | 11.6% and 28.9% | 4.4% and -26.1% | 4.75% and -10.9% | 3.95% and -47.9% | -6.85% and -12.7% | 0.35% and -8.7%
17 | CN(C)CCSC(c1ccccc1)c1ccc(Br)cc1 (centres undefined) | 32.5% | 20.1% | 52.4% | 58.6% | 34.4% | 62.2%
18 | CC12CCC3C(CCC4(O)C=CCCC34C=O)C1(O)CC(O)C2c1ccc(=O)oc1 (centres undefined) | -28.1% | -46.9% | -12.7% | -15.8% | -53.9% | -16.2%
19 | CCCCCCCCCCCCC(=O)O.[Pb] | 1.45% | 10.2% | -14.4% | 24.2% | -2.05% | 3.35%
20 | C/C(=N\NC(N)=O)C(CN(C)C)C(c1ccccc1)c1c(O)c2ccccc2oc1=O (centres undefined) | 15.8% | 21.1% | 15.6% | 5% | 9.7% | 8%

Row | Compound | growth inhibition [1] | growth inhibition [2] | growth inhibition [3] | growth inhibition [4] | growth inhibition [5] | growth inhibition [6]
21 | CSCCC(N)P(C)(=O)O (centres undefined) | -16.4% | -37.5% | -15.7% | 1.5% | -46.1% | -17.5%
22 | O=S1(N2CC2)=NP(N2CC2)(N2CC2)=NP(N2CC2)(N2CC2)=N1 (centres undefined) | -20.9% | -22.5% | -16.8% | 11.2% | -33% | -67.1%
23 | Cc1cccc(C)c1N | 10.3% | 2.4% | -9.65% | -36.5% | 1.7% | 16.8%
24 | C1CCC2[N-]CCCC2C1.C1CCC2[N-]CCCC2C1.O=[N+]([O-])O.O=[N+]([O-])O.[Cu+2] (centres undefined) | 21.6% | 21.6% | 15.2% | -19.2% | -4.35% | 25.1%
25 | CCC[CH2][Sn]([CH2]CCC)([CH2]CCC)[CH2]S(=O)(=O)O | 99.3% (active) | 98.8% (active) | 98.9% (active) | 98.2% (active) | 99.4% (active) | 99% (active)
26 | COc1cc([C@@H]2c3cc4c(cc3C[C@H]3COC(=O)[C@@H]32)OCO4)cc(OC)c1OC | 5.2% | -3.05% | 10.2% | 27.6% | 24.4% | 13.6%
27 | O=P(O)(O)SP(=O)(O)O.[Co] | 22.2% | 6.9% | 11.2% | -8.9% | -12.8% | 14.2%
28 | C[n+]1c[se]cn1 | -2.9% | 9.25% | -8.2% | 1.2% | -14.1% | 0.55%
29 | COc1ccc2c3c1O[C@H]1C(Br)C=C[C@H]4[C@@H](C2)N(C)CC[C@]314 (some centres undefined) | -11.8% | -15.8% | 7.15% | -22.6% | 29.2% | 8.35%
30 | [Co].[NH2-].[NH2-].[NH2-].[NH2-].[NH2-].[NH2-] | -5% and 8.1% | -15.3% and 9.05% | -5.4% and 6.25% | -19.8% and 10.1% | 2.3% and 23.4% | -2.9% and -5.85%
31 | [N-]=[N+]=NC1(C(=O)O)CCCC1 | 0.95% | -6.85% | -15.4% | -14.2% | -5.75% | -34.8%
32 | COC(=O)/C=C/[C@@H]1[C@H](C)N1S(=O)(=O)c1ccc(C)cc1 (some centres undefined) | -9.7% | -11.3% | 11.7% | 6.95% | 13.9% | -23.5%
33 | O=P(O)(O)CCCP(=O)(O)O.[Zn+2] | -10.9% | -27.4% | -7.05% | -6.1% | -12.7% | 29.1%
34 | C/C=C/COC(=O)CO[N+](=O)[O-] | 2% | -4.25% | -5.3% | -12.8% | -0.5% | -0.15%
35 | C=C1CC/C=C(/C)C(=O)C(OC(C)=O)C2C1CC2(C)C (centres undefined) | 78% (active) | 83.6% (active) | 81.2% (active) | 70.7% (active) | 86.2% (active) | 81.4% (active)
36 | N#CCCCCCBr | 1.05% | -19.1% | 23% | 10.8% | 17.9% | 19.4%
37 | c1ccc2c(c1)sc1sc3c([n+]12)CCCC3 | 6.25% | -8.75% | -5.3% | -2.4% | -4.5% | -20.2%
38 | C/C1=N\NC(=O)c2ccccc2C(=O)N/N=C(\C)c2cccc1n2.O=[N+]([O-])[O-].[Zn+2] | -8.85% | -7.3% | -10.2% | 5.8% | -38% | -5.05%
39 | CN(C)c1cc(C(C)(C)C)nc(C(C)(C)C)c1 | 7.65% and 3% | -1.1% and -1.8% | 8.6% and 5.1% | 1.25% and -5.95% | 0.3% and -4.75% | 9.05% and 10.4%
